# eIF4H FP inh – inhibitors of RNA binding by human eIF4H; Q15056; actives 0.94% (n = 290,000); eIF4H fluorescence polarization binding assay; inhibition, % at 35 µM; AID 2012;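 also: calls also rest on retests at 20 µM and on dose response follow-up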
# eIF4E 4G PPI – eIF4E/eIF4G interaction inhibition in translation initiation; P63073+Q04637; TR-FRET eIF4E-eIF4GI(517-606) binding, 2 h; inhibition, % at 21.7 µM; actives 0.37% (n = 220,000);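 active = inhibition above about 30%, limit read from the data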;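 also: 0% = full FRET control wells and 100% = background wells lacking eIF4GI fragment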
# PABP1 MLLE inh – inhibitors of microRNA-mediated deadenylation, human PABP1 MLLE binding; inhibition, % at 20 µM; P11940; actives 0.36% (n = 360,000); GST-MLLE / FITC-PAM2 fluorescence polarization; in the data active = inhibition above about 35%, passing the limit was not always enough;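 also: plate controls were DMSO wells with GST-MLLE for no effect and wells lacking GST-MLLE protein for full effect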
# PABP FP inh – blocks human PABP binding to poly(A) RNA; P11940; fluorescence polarization; calls only at 35 µM; actives 1% (n = 290,000);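 also: calls also rest on retests at 20 µM and on dose response follow-up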
# The depositor's hits bear a star; i = inactive; ? = inconclusive; / = no result shown; + = active, no number; [ ] = remark or other dose. Sampled rows, rich in hits. Any-hit rate of the full collection: about 1.5%. Unless noted, no rule for the calls is given here.
SMILES,eIF4H FP inh,eIF4E 4G PPI,PABP1 MLLE inh,PABP FP inh
O=c1cccccc1NN=C1CCCCCC1,59*,-1,18,+
O=C(CSc1ncnc2ccccc12)Nc1ccc2c(c1)OCCO2,-3,1,17,i
O=c1cc(-c2ccccc2Cl)oc2ccc([N+](=O)[O-])c(O)c12,11,-2,-2,i
COc1ccc(OC)c(N=c2oc3cc(O)ccc3cc2C(N)=O)c1,6,0,-3,i
Cc1nc2ccc(C(=O)N3CCN(C(=O)c4ccco4)CC3)cn2c1N(C)C(=O)CCc1ccccc1,/,/,-12,/
Cc1ccc2nc(-c3ccc(Cl)cc3)c(Cc3ccccc3C(F)(F)F)n2c1,/,/,-1,/
O=C(C1COc2ccccc2O1)N1CCCC1 (configuration not stated),-5,-6,14,i
O=C(NC12CC3CC(CC(C3)C1)C2)c1ccc(=O)oc1,-2,-3,10,i
COc1cc(NC(=O)CSc2ccc(-c3ccco3)nn2)cc(OC)c1,60*,/,19,i
COc1cccc(C#Cc2ccc3c(c2)O[C@H](CN(C)C)[C@@H](C)CN([C@@H](C)CO)S3(=O)=O)c1,/,/,-5,/
Cc1ccc(C2C3CN(C(C)C)CC=C3C(C#N)=C(N)C2(C#N)C#N)cc1 (configuration not stated),?,-7,151,?
O=C1c2ccccc2C(=O)N1CCCOCc1c[nH]c(=O)[nH]c1=O,-2,-2,15,i
CS(=O)(=O)N(Cc1ccccc1)c1ccc(C(=O)NCCSCc2ccco2)cc1,19,-2,45*,i
CCCNC(=O)c1nnsc1S(=O)c1ccc(Cl)cc1 (configuration not stated),-10,-3,37*,i
Cc1ccc(C(CCN(Cc2ccccc2)C(=O)c2ccco2)c2ccco2)cc1 (configuration not stated),40,2,0,i
Cc1cccc(-c2nnc(SCC3CNC(=O)O3)n2-c2ccc(Cl)cc2)c1 (configuration not stated),0,45*,-129,i
COc1cc(C=Nc2ccccc2C(=O)Nc2ccccc2)cc(OC)c1OC,3.3*,0,9,+
Cc1ccc(S(=O)(=O)N2C[C@H]3N(C(=O)OC(C)C)N(C(=O)OC(C)C)C[C@H](OC(=O)NCC4CCCCC4)[C@@]3(O)C2)cc1,/,/,10,/
CCCS(=O)(=O)NC(=O)C1(C)CCCN(C(=O)c2sccc2C)C1 (configuration not stated),/,/,8,/
C[C@@H]1CCC2[C@](C)(CO)[C@@H](O)CC[C@]2(C)[C@@]12CC[C@@](CO)(CC(=O)O)O2 (some centres not stated),-11,/,53*,i
NC(=O)c1cc(-c2ccccc2)nc(N2CCOCC2)n1,-7,-4,-9,i
CC1(C)S[C@@H]2[C@H](NC(=O)[C@H](N)c3ccccc3)C(=O)N2[C@H]1C(=O)O,63,-2,3,+
O=C1CN(C(=O)c2cccs2)c2ccccc2N1,1,47*,-8,i
COCCCN(C(=S)NC(=O)c1ccc(C(C)(C)C)cc1)c1c(N)n(Cc2ccccc2)c(=O)[nH]c1=O,-8,3,38,i
O=C(c1ccc(Br)cc1)N1CCN(c2ccccn2)CC1,/,/,21,/
SMILES,eIF4H FP inh,eIF4E 4G PPI,PABP1 MLLE inh,PABP FP inh
O=C(O)c1cc(Br)ccc1NN=C1CCCCC1,8,-10,22,i
c1ccc2c(c1)nc1n2C2(N3CCOCC3)CCCC2C1N1CCOCC1 (configuration not stated),57*,/,9,+
CCCCNC(=O)C1(C)CCCCN1C(=O)c1cc(-c2ccccc2)cs1 (configuration not stated),/,/,0,/
CC(C)(C)NC(=O)NC(=O)CN1CCN(c2cccc(Cl)c2)CC1,-16,85*,7,i
N#CCCN(C(=O)COc1ccc(F)cc1Br)c1ccccc1F,-4,-1,1,i
N#C/C(=N\Nc1cccc2ccccc12)c1nnc2n1CCCCC2,86*,0,1,+
N#Cc1ccc(C(=O)N2CCCCC2c2cc(C(=O)Nc3ccc4c(c3)OCO4)no2)cc1 (configuration not stated),/,/,-4,/
Cc1ccc(N2C(=O)C3C4C=CC(CNC(=S)Nc5ccc(Cl)cc5)(O4)C3C2=O)cc1 (configuration not stated),2,7,27,i
C/C(=N\NC(=S)Nc1cccc(C)c1)c1cc2ccccc2o1,7,-1,43*,i
COc1cc(/C=N/NC(=O)CSc2cc(C)c(Br)cc2C)ccc1O,-6,9,-1,i
COC(=O)CSc1ncnc2c1sc1nc3c(cc12)COC(C)(C)C3,+,0,-9,i
COc1ccc(NC(=O)/C(C#N)=C/C=C/c2ccco2)cc1,78,-1,14,+
CCCC(=O)N1CCCC1(C)C(=O)Nc1ccc(OC(F)F)cc1 (configuration not stated),/,/,16,/
COc1cc(/C=N/NC(=O)c2cc(O)cc(O)c2)ccc1OC(=O)c1ccccc1,81*,/,-5,+
O=C(O)CCN1C(=O)c2ccc(NC(=O)C(c3ccccc3)c3ccccc3)cc2C1=O,4,71*,-8,i
Cc1nn(-c2ccccc2)c(C)c1C(=O)OCC(=O)Nc1ccccc1Cl,/,/,-3,/
O=C(C1=C[C@@H]2[C@H]3C(=O)N(c4ccccc4Cl)C(=O)[C@H]3[C@@H](C(=O)c3ccc(Cl)cc3)N2C=C1)c1ccccc1,52*,-1,/,i
Nc1nc(=S)c2ncn(C3OC(CO)C(O)C3O)c2[nH]1 (configuration not stated),89*,17,29,+
Cc1sc2ncnc(NCc3ccco3)c2c1C,66*,4,-2,+
CC(=O)C1=CCC(c2ccc(Cl)cc2)N(S(=O)(=O)c2ccc(C)cc2)C1 (configuration not stated),/,/,33,/
Cn1cccc1C1Nc2ccccc2NC2=C1C(=O)CC(C)(C)C2 (configuration not stated),125,4,115,+
Cc1ccnc(SCc2cc(=O)c(OC(=O)c3cccs3)co2)n1,-4,-5,26,i
Cc1cccc(-n2nnnc2SCC(=O)c2cc(C)n(Cc3ccco3)c2C)c1,58*,-3,-93,i
CC(C)c1nc(SCC(=O)Nc2ccc(N3CCOCC3)cc2)c2ccccc2n1,-1,6,45*,i
N#C/C(=C\c1sc(N2CCOCC2)nc1-c1ccccc1)C(=O)Nc1cccc2ccccc12,55*,45*,/,+
SMILES,eIF4H FP inh,eIF4E 4G PPI,PABP1 MLLE inh,PABP FP inh
O=C(CCC1N=C2c3ccccc3N=C(SCc3ccccc3Cl)N2C1=O)NCc1ccco1 (configuration not stated),-10,1,1,i
COc1cccc(CC(=O)N2CCN(c3ccccc3[N+](=O)[O-])CC2)c1,52*,-1,2,+
CC(O)(c1cccc(F)c1)c1nc(-c2ccc3ccccc3c2)cs1 (configuration not stated),/,/,-5,/
C=CCNc1ncnc2c1ncn2[C@H]1CN(Cc2ccc3c(c2)OCO3)C[C@@H](CO)O1,/,/,-15,/
CC1(C(=O)NS(=O)(=O)c2cccc(Cl)c2)CCN1C(=O)CC1CCCC1 (configuration not stated),/,/,-5,/
CCCCc1c(O)nc(SCCN(C)C)n(-c2ccccc2)c1=O,-14,-4,38*,i
Cc1[nH]c(=S)c(C#N)c(-c2ccccc2)c1C(=O)Nc1ccccc1,-8,32*,4,i
CC(C)c1nnc(NC(=O)CC(C)c2ccccc2)s1 (configuration not stated),-2,/,-3,i
Cc1ccc(C(=O)N2CCn3c(C)ccc3C2C)cc1 (configuration not stated),64*,4,-23,+
O=C(N/N=C/c1ccc(OC(=O)c2ccco2)cc1)c1ccncc1,8,/,-17,i
CN(C)CCOC(=O)c1ccc2[nH]c3c(c2c1)CSCC3,33,6,20,i

# Screening results as filed in PubChem.
